Experiment in all cases: DAPPL (digital affinity profiling via proximity ligation, sequencing); 10 mM Tris-HCl pH 7.5, 50 mM NaCl, 1 mM DTT, 4% glycerol, room temperature, 30 min; GST-TFs on glutathione beads, 16-mer random dsDNA library, 0.1% formaldehyde crosslink after washing; high values mean tight binding
The target in one assay is T1, FEV (Homo sapiens, UniProt Q99581 1-238).
T1 sequence: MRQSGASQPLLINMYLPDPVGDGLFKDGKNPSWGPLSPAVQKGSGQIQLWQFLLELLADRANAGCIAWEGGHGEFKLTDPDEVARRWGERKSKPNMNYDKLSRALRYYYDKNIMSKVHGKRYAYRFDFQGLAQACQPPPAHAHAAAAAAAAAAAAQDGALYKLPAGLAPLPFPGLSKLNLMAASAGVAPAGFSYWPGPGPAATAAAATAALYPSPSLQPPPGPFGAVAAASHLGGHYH
To be noted: protein: recombinant; tags: N-terminal GST; dsDNA, one strand shown. In short, it runs like this:
(§1)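 Yeast served to express human transcription factors as GST fusions, which were then captured on glutathione beads and labelled with DNA barcodes. Pooled with a tag-only sample, they were incubated with 200 nmole of a 16-mer random double-stranded DNA library for 30 min at room temperature in Tris/NaCl/DTT/glycerol buffer, washed, crosslinked with 0.1% formaldehyde, ligated by proximity, amplified by PCR and sequenced. Dividing each hexamer's read frequency for a factor by its frequency for the tag-only sample gives the binding signal.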

Another assay addresses ETV5 (Homo sapiens, UniProt P41161 1-510). To be noted: protein: recombinant; tags: N-terminal GST; dsDNA, one strand shown. An outline of the steps: as §1
The target of another assay is HSF1 (Homo sapiens, UniProt Q00613 1-529). To be noted: protein: recombinant; tags: N-terminal GST; chain copies: 3; dsDNA, one strand shown. An outline of the steps:
as §1

A further assay has as its target T2, SPIC (Homo sapiens, UniProt Q8N5J4 1-248).
T2 sequence: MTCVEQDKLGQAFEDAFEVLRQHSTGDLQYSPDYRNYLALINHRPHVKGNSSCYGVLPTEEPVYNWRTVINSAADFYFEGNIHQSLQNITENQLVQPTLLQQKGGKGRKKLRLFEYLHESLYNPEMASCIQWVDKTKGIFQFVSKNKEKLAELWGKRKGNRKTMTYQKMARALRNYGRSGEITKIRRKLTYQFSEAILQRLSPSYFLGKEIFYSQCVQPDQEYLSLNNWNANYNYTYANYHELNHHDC
To be noted: protein: recombinant; tags: N-terminal GST; dsDNA, one strand shown. An outline of the steps: as §1

For the next assay, the target named is ELF4 (Homo sapiens, UniProt Q99607 1-663). To be noted: protein: recombinant; tags: N-terminal GST; dsDNA, one strand shown. An outline of the steps: as §1
The target of the next assay is T3, ELK4 (Homo sapiens, UniProt P28324-2 1-405).
T3 sequence: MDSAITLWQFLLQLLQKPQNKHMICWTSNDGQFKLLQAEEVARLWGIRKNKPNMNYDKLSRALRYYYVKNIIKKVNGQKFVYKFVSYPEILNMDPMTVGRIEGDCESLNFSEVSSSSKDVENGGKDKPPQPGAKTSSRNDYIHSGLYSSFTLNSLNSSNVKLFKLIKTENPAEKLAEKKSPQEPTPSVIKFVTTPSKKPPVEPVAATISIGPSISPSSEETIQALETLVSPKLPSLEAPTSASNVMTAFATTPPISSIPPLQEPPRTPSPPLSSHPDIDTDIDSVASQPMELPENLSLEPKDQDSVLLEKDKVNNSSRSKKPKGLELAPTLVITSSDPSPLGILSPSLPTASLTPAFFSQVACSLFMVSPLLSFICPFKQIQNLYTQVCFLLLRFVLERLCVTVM
To be noted: protein: recombinant; tags: N-terminal GST; dsDNA, one strand shown. An outline of the steps: as §1

For a further assay, the target named is T4, ETV2 (Homo sapiens, UniProt O00321 1-342).
T4 sequence: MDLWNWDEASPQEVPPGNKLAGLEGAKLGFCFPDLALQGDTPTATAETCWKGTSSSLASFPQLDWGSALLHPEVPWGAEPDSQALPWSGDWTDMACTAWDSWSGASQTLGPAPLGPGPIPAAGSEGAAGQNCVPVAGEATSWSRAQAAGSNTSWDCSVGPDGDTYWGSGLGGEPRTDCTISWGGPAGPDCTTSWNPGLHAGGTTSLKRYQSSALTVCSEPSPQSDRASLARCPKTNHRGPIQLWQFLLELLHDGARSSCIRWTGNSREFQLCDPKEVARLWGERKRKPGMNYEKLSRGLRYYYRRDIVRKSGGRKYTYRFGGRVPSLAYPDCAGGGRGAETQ
To be noted: protein: recombinant; tags: N-terminal GST; dsDNA, one strand shown. In short, it runs like this:
as §1

Another assay concerns the target T5, ELF3 (Homo sapiens, UniProt P78545 1-371).
T5 sequence: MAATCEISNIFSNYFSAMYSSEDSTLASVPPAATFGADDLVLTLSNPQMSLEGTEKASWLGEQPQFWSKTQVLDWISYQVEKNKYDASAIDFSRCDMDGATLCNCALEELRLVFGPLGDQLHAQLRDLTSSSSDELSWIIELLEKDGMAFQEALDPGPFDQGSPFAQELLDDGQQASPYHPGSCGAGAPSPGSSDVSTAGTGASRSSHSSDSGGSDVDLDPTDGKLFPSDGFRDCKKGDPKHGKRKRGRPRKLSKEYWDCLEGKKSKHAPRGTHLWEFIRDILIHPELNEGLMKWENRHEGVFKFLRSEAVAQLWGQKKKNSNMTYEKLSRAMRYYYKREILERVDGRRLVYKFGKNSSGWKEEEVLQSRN
To be noted: protein: recombinant; tags: N-terminal GST; dsDNA, one strand shown. An outline of the steps: as §1

A further assay concerns the target CRX (Homo sapiens, UniProt O43186 1-299). To be noted: protein: recombinant; tags: N-terminal GST; dsDNA, one strand shown. An outline of the steps: as §1
The next assay concerns the target ETV1 (Homo sapiens, UniProt P50549 1-477). To be noted: protein: recombinant; tags: N-terminal GST; dsDNA, one strand shown. In short, it runs like this: as §1

Chain of CRX (O43186 whole entry): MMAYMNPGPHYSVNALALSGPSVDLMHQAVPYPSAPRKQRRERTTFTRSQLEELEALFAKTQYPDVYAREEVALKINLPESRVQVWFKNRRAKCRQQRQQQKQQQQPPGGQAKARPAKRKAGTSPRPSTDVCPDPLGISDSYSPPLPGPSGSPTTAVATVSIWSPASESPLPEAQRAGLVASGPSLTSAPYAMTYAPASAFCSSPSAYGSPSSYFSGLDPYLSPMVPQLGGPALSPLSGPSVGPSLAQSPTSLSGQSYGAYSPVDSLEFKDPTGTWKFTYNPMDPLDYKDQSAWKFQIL
Chain of ETV5 (P41161 whole entry): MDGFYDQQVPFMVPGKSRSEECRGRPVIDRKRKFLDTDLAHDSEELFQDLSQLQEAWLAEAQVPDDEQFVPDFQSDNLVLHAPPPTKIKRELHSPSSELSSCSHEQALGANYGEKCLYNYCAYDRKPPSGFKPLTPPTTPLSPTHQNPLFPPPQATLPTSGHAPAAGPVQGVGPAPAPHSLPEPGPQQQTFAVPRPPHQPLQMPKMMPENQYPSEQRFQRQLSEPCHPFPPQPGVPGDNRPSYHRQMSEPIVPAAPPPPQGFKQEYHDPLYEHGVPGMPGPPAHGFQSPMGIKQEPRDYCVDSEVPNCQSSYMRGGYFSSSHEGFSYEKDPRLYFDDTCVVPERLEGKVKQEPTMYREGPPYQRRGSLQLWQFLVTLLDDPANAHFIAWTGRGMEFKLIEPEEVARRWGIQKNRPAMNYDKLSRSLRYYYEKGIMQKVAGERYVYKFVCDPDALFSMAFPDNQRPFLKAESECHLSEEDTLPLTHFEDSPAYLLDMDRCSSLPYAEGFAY
Chain of ELF4 (Q99607 whole entry): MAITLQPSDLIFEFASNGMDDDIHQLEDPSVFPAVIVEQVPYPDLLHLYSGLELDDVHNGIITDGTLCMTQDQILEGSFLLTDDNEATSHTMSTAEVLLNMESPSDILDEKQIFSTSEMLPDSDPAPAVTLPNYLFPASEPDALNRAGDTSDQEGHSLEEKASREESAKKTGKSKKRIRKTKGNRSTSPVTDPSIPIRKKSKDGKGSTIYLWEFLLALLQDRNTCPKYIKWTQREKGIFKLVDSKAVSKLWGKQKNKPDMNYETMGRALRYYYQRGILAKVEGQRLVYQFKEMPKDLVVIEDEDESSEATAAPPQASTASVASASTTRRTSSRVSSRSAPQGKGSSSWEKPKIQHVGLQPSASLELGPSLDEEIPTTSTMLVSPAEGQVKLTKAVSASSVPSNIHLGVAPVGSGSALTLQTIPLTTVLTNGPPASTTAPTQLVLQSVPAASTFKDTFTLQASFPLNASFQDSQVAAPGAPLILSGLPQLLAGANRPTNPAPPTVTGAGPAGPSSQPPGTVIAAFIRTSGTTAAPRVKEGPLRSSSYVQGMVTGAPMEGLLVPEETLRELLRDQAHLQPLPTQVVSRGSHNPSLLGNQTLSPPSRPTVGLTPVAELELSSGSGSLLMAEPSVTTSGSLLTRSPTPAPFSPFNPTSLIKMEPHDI
Chain of HSF1 (Q00613 whole entry): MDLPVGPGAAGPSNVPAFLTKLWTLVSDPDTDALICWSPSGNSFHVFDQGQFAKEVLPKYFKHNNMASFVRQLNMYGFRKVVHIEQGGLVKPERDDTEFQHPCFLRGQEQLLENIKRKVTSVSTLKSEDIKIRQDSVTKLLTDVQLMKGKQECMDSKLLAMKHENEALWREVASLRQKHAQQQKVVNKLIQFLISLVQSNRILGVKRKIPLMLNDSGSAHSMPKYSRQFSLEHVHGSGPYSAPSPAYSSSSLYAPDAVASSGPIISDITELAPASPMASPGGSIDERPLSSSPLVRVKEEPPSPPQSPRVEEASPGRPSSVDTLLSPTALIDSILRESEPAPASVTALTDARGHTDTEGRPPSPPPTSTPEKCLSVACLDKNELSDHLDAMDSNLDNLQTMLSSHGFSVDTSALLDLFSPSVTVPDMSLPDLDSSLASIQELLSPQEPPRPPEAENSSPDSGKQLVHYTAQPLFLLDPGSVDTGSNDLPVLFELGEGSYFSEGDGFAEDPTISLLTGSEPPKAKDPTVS
Chain of ETV1 (P50549 whole entry): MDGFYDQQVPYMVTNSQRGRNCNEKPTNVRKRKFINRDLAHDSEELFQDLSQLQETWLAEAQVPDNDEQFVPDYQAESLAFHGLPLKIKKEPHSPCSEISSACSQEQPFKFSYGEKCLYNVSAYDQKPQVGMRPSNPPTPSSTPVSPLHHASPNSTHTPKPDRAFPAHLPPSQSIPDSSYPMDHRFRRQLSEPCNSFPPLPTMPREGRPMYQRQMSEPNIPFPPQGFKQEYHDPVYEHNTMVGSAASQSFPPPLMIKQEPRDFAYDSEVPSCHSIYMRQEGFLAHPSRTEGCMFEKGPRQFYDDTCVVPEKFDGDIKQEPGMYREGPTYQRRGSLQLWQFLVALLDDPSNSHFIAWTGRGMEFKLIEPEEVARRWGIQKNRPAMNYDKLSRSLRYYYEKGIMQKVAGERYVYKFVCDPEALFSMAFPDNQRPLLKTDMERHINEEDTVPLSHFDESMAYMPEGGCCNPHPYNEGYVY

Turning to TGTCCT, the binding signal was 1.45 fold enrichment (6-mer frequency, TF over GST control) with FEV; 1.56 fold enrichment (6-mer frequency, TF over GST control) in the assay with ETV5; 1.06 fold enrichment (6-mer frequency, TF over GST control) with HSF1; 1.53 fold enrichment (6-mer frequency, TF over GST control) with SPIC; 1.4 fold enrichment (6-mer frequency, TF over GST control) with ELF4; 1.28 fold enrichment (6-mer frequency, TF over GST control) in the assay with ELK4. The binding signal in the assay with ETV2 is 1.67 fold enrichment (6-mer frequency, TF over GST control); with ELF3, 1.46 fold enrichment (6-mer frequency, TF over GST control); with CRX it was 1.12 fold enrichment (6-mer frequency, TF over GST control); with ETV1 it was 1.55 fold enrichment (6-mer frequency, TF over GST control).
In the case of CAAATC, the binding signal with FEV was 1.16 fold enrichment (6-mer frequency, TF over GST control); with ETV5, 1.14 fold enrichment (6-mer frequency, TF over GST control); with HSF1 it was 1.29 fold enrichment (6-mer frequency, TF over GST control); with SPIC, 1.17 fold enrichment (6-mer frequency, TF over GST control); in the assay with ELF4, 1.12 fold enrichment (6-mer frequency, TF over GST control); with ELK4, 1.17 fold enrichment (6-mer frequency, TF over GST control). Further, the binding signal with ETV2 was 1.1 fold enrichment (6-mer frequency, TF over GST control); with ELF3 it was 1.12 fold enrichment (6-mer frequency, TF over GST control); with CRX, 1.69 fold enrichment (6-mer frequency, TF over GST control); with ETV1, 1.15 fold enrichment (6-mer frequency, TF over GST control).
Consider GAAGCT, for which the binding signal is 1.48 fold enrichment (6-mer frequency, TF over GST control) with FEV; 1.62 fold enrichment (6-mer frequency, TF over GST control) in the assay with ETV5; 1.74 fold enrichment (6-mer frequency, TF over GST control) in the assay with HSF1; 1.44 fold enrichment (6-mer frequency, TF over GST control) with SPIC; 1.49 fold enrichment (6-mer frequency, TF over GST control) in the assay with ELF4; 1.69 fold enrichment (6-mer frequency, TF over GST control) with ELK4. Further, the binding signal was 1.56 fold enrichment (6-mer frequency, TF over GST control) with ETV2; 1.47 fold enrichment (6-mer frequency, TF over GST control) with ELF3; 1.47 fold enrichment (6-mer frequency, TF over GST control) with CRX; 1.57 fold enrichment (6-mer frequency, TF over GST control) with ETV1.
Regarding CCTACA, the binding signal with FEV is 1.18 fold enrichment (6-mer frequency, TF over GST control); in the assay with ETV5, 1.26 fold enrichment (6-mer frequency, TF over GST control); in the assay with HSF1, 1.07 fold enrichment (6-mer frequency, TF over GST control); in the assay with SPIC, 1.35 fold enrichment (6-mer frequency, TF over GST control); in the assay with ELF4, 1.22 fold enrichment (6-mer frequency, TF over GST control); with ELK4 it was 1.31 fold enrichment (6-mer frequency, TF over GST control). The binding signal with ETV2 is 1.13 fold enrichment (6-mer frequency, TF over GST control); with ELF3, 1.13 fold enrichment (6-mer frequency, TF over GST control); with CRX, 1.01 fold enrichment (6-mer frequency, TF over GST control); in the assay with ETV1 it was 1.16 fold enrichment (6-mer frequency, TF over GST control).
For TTTGGG, the binding signal with FEV was 1.31 fold enrichment (6-mer frequency, TF over GST control); with ETV5, 1.39 fold enrichment (6-mer frequency, TF over GST control); with HSF1, 1.36 fold enrichment (6-mer frequency, TF over GST control); in the assay with SPIC, 1.16 fold enrichment (6-mer frequency, TF over GST control); with ELF4 it was 1.41 fold enrichment (6-mer frequency, TF over GST control); with ELK4, 1.41 fold enrichment (6-mer frequency, TF over GST control). The binding signal was 1.42 fold enrichment (6-mer frequency, TF over GST control) with ETV2; 1.7 fold enrichment (6-mer frequency, TF over GST control) with ELF3; 1.57 fold enrichment (6-mer frequency, TF over GST control) with CRX; 1.43 fold enrichment (6-mer frequency, TF over GST control) in the assay with ETV1.
As to GCCGAT, the binding signal in the assay with FEV is 1.11 fold enrichment (6-mer frequency, TF over GST control); with ETV5, 1.11 fold enrichment (6-mer frequency, TF over GST control); in the assay with HSF1, 1.13 fold enrichment (6-mer frequency, TF over GST control); with SPIC, 1.03 fold enrichment (6-mer frequency, TF over GST control); with ELF4, 1.16 fold enrichment (6-mer frequency, TF over GST control); with ELK4, 1.13 fold enrichment (6-mer frequency, TF over GST control). Further, the binding signal in the assay with ETV2 is 1.13 fold enrichment (6-mer frequency, TF over GST control); with ELF3, 1.02 fold enrichment (6-mer frequency, TF over GST control); in the assay with CRX it was 1.46 fold enrichment (6-mer frequency, TF over GST control); with ETV1, 1.07 fold enrichment (6-mer frequency, TF over GST control).
Consider CACTCT, for which the binding signal with FEV was 1.24 fold enrichment (6-mer frequency, TF over GST control); with ETV5 it was 1.29 fold enrichment (6-mer frequency, TF over GST control); in the assay with HSF1 it was 1.24 fold enrichment (6-mer frequency, TF over GST control); with SPIC, 1.22 fold enrichment (6-mer frequency, TF over GST control); with ELF4 it was 1.22 fold enrichment (6-mer frequency, TF over GST control); with ELK4 it was 1.58 fold enrichment (6-mer frequency, TF over GST control). In addition, the binding signal with ETV2 was 1.37 fold enrichment (6-mer frequency, TF over GST control); with ELF3, 1.4 fold enrichment (6-mer frequency, TF over GST control); in the assay with CRX, 1.08 fold enrichment (6-mer frequency, TF over GST control); with ETV1, 1.33 fold enrichment (6-mer frequency, TF over GST control).
For TAGCTG, the binding signal with FEV was 1.16 fold enrichment (6-mer frequency, TF over GST control); with ETV5, 1.06 fold enrichment (6-mer frequency, TF over GST control); in the assay with HSF1, 1.23 fold enrichment (6-mer frequency, TF over GST control); with SPIC, 1.09 fold enrichment (6-mer frequency, TF over GST control); with ELF4, 1.2 fold enrichment (6-mer frequency, TF over GST control); with ELK4 it was 1.23 fold enrichment (6-mer frequency, TF over GST control). For the same sequence, the binding signal with ETV2 was 1.15 fold enrichment (6-mer frequency, TF over GST control); with ELF3 it was 1.17 fold enrichment (6-mer frequency, TF over GST control); in the assay with CRX, 1.38 fold enrichment (6-mer frequency, TF over GST control); in the assay with ETV1, 1.12 fold enrichment (6-mer frequency, TF over GST control).

For the origin of these results see PMC7862700, “An all-to-all approach to the identification of sequence-specific readers for epigenetic DNA modifications on cytosine”.
